Out of some 420,000 compounds screened, about 50,000 (12%) were called active. Another 26% or so got no clear call; they are omitted. Only a selection was taken, and actives are over-represented in it overall. A number with no mark means an inactive call. The call rests on the fitted dose curve; in most records, active means well fitted inhibition curve with a large enough effect; inconclusive means small, poorly fitted or top-dose-only effect; inactive means flat fitted curve, though single readings scatter.
On the % scale 0 is the no-effect control and ±100 the full control effect; potency means the concentration at half of the fitted maximal effect.

The nature of this assay: qHTS for Inhibitors of human tyrosyl-DNA phosphodiesterase 1 (TDP1): qHTS in cells in presence of CPT. Further: nearly all actives have a fitted effect of over 55% in size. The conditions noted are these: chicken DT40 Tdp1-/-;hTDP1 cells + 20 nM CPT, ATP luminescence, 48 h; series mostly up to 46.2 µM; activity change, negative = growth inhibition: at the top concentration. From the text:
Human tyrosyl-DNA phosphodiesterase 1 (TDP1) is a novel repair gene, and we propose to use it as a new target for anticancer drug development. TDP1 is not an essential protein, but under treatment with topoisomerase I poison (camptothecin: CPT), TDP1 works as a critical factor for cell survival. To directly identify novel TDP1 inhibitors active in a cellular environment, we have knocked-out the Tdp1 gene in chicken DT40 cells (Tdp1-/-) and generated a complemented counterpart cells that contains a stable transfection of the human TDP1 gene (Tdp1-/-;hTDP1 cells). For the primary screen, Tdp1-/-;hTDP1 cells will be exposed to small molecules in the presence or absence of CPT, and their growth kinetics will be evaluated after 48 hours by measuring ATP activity. […] The hit compounds will then be evaluated in the presence or absence of CPT using Tdp1-/- cells. […] In tertiary assays, biochemical gel-based assays will be used to assess whether the hit compounds specifically target TDP1. To this end, we have screened this cell line against the MLSMR in two primary screens. In one screen we add CPT and in the other we screen in the absence of CPT; this AID represents the screen where CPT was present. NIH Chemical Genomics Center [NCGC] NIH Molecular Libraries Probe Centers Network [MLPCN] MLPCN Grant: MH095538 Assay Submitter (PI): Yves Pommier, NCI
DT40-hTDP1 cells with 20 nM Camptothecin (add 20 microL of 1 mM CPT stock in 1 L of cell culture medium) were dispensed at 400 cells/5microL/well in tissue culture treated 1536-well white wall/solid bottom assay plates (Greiner Bio-One North America, NC, U.S.A.) using a Multidrop Combi 8 channel dispenser (Thermo Fisher, Waltham, MA, USA). 23 nL compounds and controls were transferred using the pin tool (Kalypsys, San Diego, CA, USA) to the assay plates. The assay plates were then incubated at 37 masculineC for a minimum 48 hr. Three microL of Cell Titer Glo solution was added to the plates and incubated at RT in dark for 30 min. Luminescence was read using ViewLux (Perkin Elmer) with 1 sec exposure slow speed, high gain and 2x binning.
Background: In qHTS, concentration-response curves come from the screen itself.
As to `CC(C)C(NC(=O)c1c(F)cccc1F)C(=O)NNC(=O)c1ccccc1` (stereo not drawn), the “activity change, negative = growth inhibition” value was 16.2%.
Take `O=C(N/N=C\c1cc(Br)c(Br)o1)C1COc2ccccc2O1` (stereo not drawn): the “activity change, negative = growth inhibition” value was -8.29%.
With `Cc1cc(C)nc(N/N=C/c2c(CO)cnc(C)c2O)n1`, the “activity change, negative = growth inhibition” value was 0.526%.
For the molecule `Cc1ccc(-c2nn(-c3ccccc3)cc2C(=O)NC2CCC(O)CC2)cc1` (stereo not drawn), the “activity change, negative = growth inhibition” value is -21.6%.
For the molecule `O=S1(=O)CCOC[C@H](CC2CCCCC2)N1Cc1ccc(F)cc1`, the Potency was 2.51 µM (active).
For the molecule `C#Cc1cc(N2CCN(C(=O)c3ccoc3)CC2)n2nc(-c3cccc(Cl)c3)cc2n1`, the Potency was 7.31 µM (active).
In the case of `CC(=O)c1ccc(N2C(=NC(=O)C(C)C)SC3CS(=O)(=O)CC32)cc1` (stereo not drawn), the “activity change, negative = growth inhibition” value was -10.8%.
Turning to `OC(COCC1COc2ccccc2O1)CN1CCN(c2ccc(F)cc2)CC1` (stereo not drawn), the Potency was 13 µM (active).
On to `CCc1ccc(NC(=O)C2CCCN2S(=O)(=O)c2ccc3nc(-c4ccccc4)[nH]c3c2)cc1` (stereo not drawn), for which the Potency is 23.1 µM (active).
In the case of `CCOC(=O)C1(O)CC(C)=NN1C(=O)c1cccc(Br)c1` (stereo not drawn), the “activity change, negative = growth inhibition” value was 18.5%.
As to `COC(=O)c1ccc(NC(=O)CSc2nncn2-c2cccnc2)cc1`, the “activity change, negative = growth inhibition” value is -9.04%.
`Cn1c2ccccc2n2c(=O)c(=O)n(CC(=O)c3ccc(F)cc3)nc12`: the “activity change, negative = growth inhibition” value was -14.7%.
The same measure, in the same setting: to `COC[C@@H]1NS(=O)(=O)c2ccc(Br)cc2O[C@H]1c1ccccc1` belongs -25.1%; to `Cc1c(O)cc2c(c1C)O[C@](C)(CCC[C@H](C)CCC[C@H](C)CCCC(C)C)CC2`, -19.5%.
With `O=C(NCCCN1CCCCC1)C1CCCN(c2ncnc3c2nc2n3CCCCC2)C1` (stereo not drawn), the “activity change, negative = growth inhibition” value is 4.33%.
On the same count and under the same terms, the same measure for `Cc1ccccc1OCC(O)CN1CCN(c2ccccn2)CC1` (stereo not drawn): 2.2%; for `CC(C)CNS(=O)(=O)c1ccc(CCC(=O)NCc2ccc(Cl)cc2)cc1`: -12%; for `COc1cccc(-c2ccc(C#N)c(SCC(=O)NCCc3ccc(Cl)cc3)n2)c1`: -4.8%.
Still for that read-out and setting: the same measure for `O=C(NCCCn1ccnc1)C1CCCN(S(=O)(=O)c2cc(Cl)ccc2Cl)C1` (stereo not drawn): -12.4%; for `CSc1ccccc1NC(=O)C(C)N1C(=O)c2ccccc2S1(=O)=O` (stereo not drawn): 17%.
With `CC(=O)c1cccc(NC(=O)C2CCCN(S(=O)(=O)c3cccc4nonc34)C2)c1` (stereo not drawn), the “activity change, negative = growth inhibition” value is -20.4%.
For `Cc1ccc(S(=O)(=O)N2CCC(=O)N([C@H](COCc3ccccc3)C(C)C)CC2)cc1`, the “activity change, negative = growth inhibition” value is -24.5%.
On to `CCCn1c(N)c(C(=O)CSc2nc3ccccc3c(=O)n2-c2ccc(OC)cc2)c(=O)[nH]c1=O`, for which the “activity change, negative = growth inhibition” value was 1.77%.
Regarding `CCOC(=O)c1ccc(S(=O)(=O)N(CCO)Cc2cc3cc(OC)c(OC)cc3[nH]c2=O)cc1`, the “activity change, negative = growth inhibition” value is 6.26%.
Same read-out and setting: to `O=S(=O)(NCCCc1ccccc1)c1ccc(Br)cc1` belongs 0.36%.
Turning to `O=C(CSc1ncn[nH]1)NCc1ccc2c(c1)OCO2`, the “activity change, negative = growth inhibition” value was 11.8%.
Still for that read-out and setting: to `CC(C)NC(=O)C(c1ccc(F)cc1)N(C(=O)CCC(=O)Nc1ccccn1)c1ccccc1F` (stereo not drawn) belongs 3.64%.
Take `CCn1cc(C(=O)OCC(=O)Nc2cccc(C)c2)c(=O)c2ccc(C)nc21`: the “activity change, negative = growth inhibition” value is -10%.
Take `CCCc1c(C)nc2c(Br)cccc2c1Cl`: the “activity change, negative = growth inhibition” value was -1.98%.
With `Cc1ccc(NC(=O)c2ccc(CSc3ncnc4nc[nH]c34)cc2)c(C)c1`, the Potency was 23.1 µM (active).
Take `CCOC(=O)c1ccccc1OC(=O)Oc1ccccc1C(=O)OCC`: the “activity change, negative = growth inhibition” value was 7.31%.
In the case of `O=C(NCCC1CCCCN1S(=O)(=O)c1ccc(Cl)cc1)C(=O)NCc1ccco1` (stereo not drawn), the Potency was 16.4 µM (active).
Turning to `CN(CC(=O)NCc1ccc(Cl)cc1)S(=O)(=O)c1cccs1`, the “activity change, negative = growth inhibition” value is -1.91%.
